Bead autofluor: counter-screen for toxin protease inhibitors: compound fluorescence | compound autofluorescence counterscreen, microsphere flow cytometry; hits give high values | AID 624483 | 360,000 tested, 3.1% active | fluorescence intensity (concentration not given with the values); in the data active = fluorescence intensity above about 16000; inconclusive = no clear call, values can overlap the other calls
GDH-TPI counter: GDH-TPI coupling enzyme inhibitors, primary screen, artefact control for M. tuberculosis FBA inhibitor project, biochemical, absorbance, full deck; inhibition, % at 4.8 µM; GDH-TPI coupled enzyme counterscreen, NADH absorbance; AID 588335, 2011; 360,000 tested, 1.2% active; in the data active = inhibition above about 30%;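 also: 0% = DMSO wells and 100% = wells lacking the enzyme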
Anthrax LF prot: Bacillus anthracis LF protease inhibitors, primary screen, biochemical, multiplex microsphere, MLPCN library; inhibition, % at 10 µM; multiplex microsphere protease cleavage assay; 360,000 tested, 0.12% active; Lethal factor (Bacillus anthracis), P15917; AID 588501, 2011; also: plate controls were buffer without enzyme for full effect and enzyme alone for no effect
BoNT A protease: BoNT/A light chain protease inhibitors, primary screen, biochemical, flow cytometry, MLPCN library; multiplex microsphere protease substrate cleavage; inhibition, % at 10 µM; 360,000 tested, 0.17% active; AID 588499, 2011; also: plate controls were buffer without enzyme for full effect and enzyme alone for no effect
Mtb FBA inh: Mtb FBA enzyme inhibitors, primary screen, biochemical, fluorescence, strain H37Rv; Fructose-bisphosphate aldolase (Mycobacterium tuberculosis (strain ATCC 25618 / H37Rv)), …; purified M. tuberculosis FBA, fluorescence read-out; 360,000 tested, 2.3% active; inhibition, % at 1 µM; in the data active = inhibition above about 27%;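 also: 0% = vehicle and 100% = reference inhibitor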
Target sequence (P9WQA3 whole entry, looked up): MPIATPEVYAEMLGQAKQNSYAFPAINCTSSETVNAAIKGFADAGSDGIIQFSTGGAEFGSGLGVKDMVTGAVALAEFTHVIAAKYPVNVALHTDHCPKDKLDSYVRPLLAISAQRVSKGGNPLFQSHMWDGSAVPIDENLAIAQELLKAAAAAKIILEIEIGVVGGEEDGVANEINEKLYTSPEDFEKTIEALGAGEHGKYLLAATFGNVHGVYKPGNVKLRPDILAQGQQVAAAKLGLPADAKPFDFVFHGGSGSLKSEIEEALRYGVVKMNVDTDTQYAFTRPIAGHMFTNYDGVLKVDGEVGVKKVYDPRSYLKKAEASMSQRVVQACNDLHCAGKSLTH
BoNT F protease: BoNT/F light chain protease inhibitors, primary screen, biochemical, flow cytometry, MLPCN library; inhibition, % at 10 µM; Botulinum neurotoxin type F light chain protease (Clostridium botulinum); 360,000 tested, 0.22% active; AID 588497, 2011; Multiplex microsphere protease cleavage assay; in the data active = inhibition above about 35%, passing the limit was not always enough; inconclusive = no clear call, values can overlap the other calls; also: plate controls were buffer without enzyme for full effect and enzyme alone for no effect
* hit, by the source's call; ? = inconclusive; + = active, no number. Only some compounds are listed: those with a hit (about 6.6% of all), similar ones and a draw of the others. Rule as the data show it, unless noted: active = inhibition above about 30%; inconclusive = no clear call, values can overlap the other calls; inactive = below that.

SMILES | Bead autofluor | GDH-TPI counter | Anthrax LF prot | BoNT A protease | Mtb FBA inh | BoNT F protease
CCS(=O)(=O)Nc1ccc(C2=NN(C(=O)c3ccco3)C(c3ccco3)C2)cc1 (stereo unspecified) | 5921 | 23.7 | -6.1 | -2.7 | 1.0 | -17.1
Fc1ccc(C(c2nnnn2C2CCCCC2)N2CCCC2)cc1 (stereo unspecified) | 2392 | 0.0 | 2.4 | -0.3 | 0.5 | 4.3
C=C(C)CNC(=S)N/N=C(\C)c1ccc(-n2ccnc2)cc1 | 19874* | 18.8 | 0.4 | -0.6 | -1.0 | -2.2
COc1cc(NC(=O)C2CC(=O)NC3=C2C(=O)CCC3)c(OC)cc1Cl (stereo unspecified) | 23479* | 5.0 | -0.4 | -3.1 | 1.1 | -3.5
Cc1cccc(-n2c(SCC(=O)N3CCCC3)nc3n[nH]c(C)c3c2=N)c1 | 22446* | 12.3 | 0.0 | ? | -1.9 | -4.3
O=c1nc2ccccc2c2n1CC(CN1CCN(c3ccc(F)cc3)CC1)N2 (stereo unspecified) | 2809 | -8.8 | -1.5 | 0.8 | 1.4 | 7.0
CCc1ccc(NC2=CC(=O)CC(C)(C)C2)cc1 | 3058 | 12.9 | 5.8 | -0.2 | 5.2 | 1.8
CCOc1ccc2oc(=O)cc(C)c2c1 | 3532 | 13.7 | 1.7 | 1.4 | 14.5 | 24.8
C=CCN1C(=O)c2ccc(C(=O)N3CCN(c4ccccc4OC)CC3)cc2C1=O | ? | 5.8 | -0.1 | 1.9 | -0.2 | 17.4
CC(C)[C@H](NC(=O)c1c(F)cccc1F)C(=O)OCC(=O)NNC(=O)c1ccccc1 | 3748 | 0.0 | -0.8 | -0.5 | -3.4 | 2.6
Cc1cc(C(=O)N/N=C/c2ccc(O)c([N+](=O)[O-])c2)n[nH]1 | 2511 | 42.6* | -3.3 | -0.7 | -8.6 | -4.0
COc1ccc2ncc(S(=O)(=O)c3ccccc3)c(N3CCN(c4ccccc4)CC3)c2c1 | 2097 | 11.3 | -1.6 | 0.7 | -0.6 | -1.2
COCc1nnc(NC(=O)CCCCCN2C(=O)c3ccccc3C2=O)s1 | 11439 | 10.4 | -2.0 | -0.8 | -2.4 | -8.3
COc1ccc(OCC(O)CNC(=O)c2ccc(OC)cc2)cc1 (stereo unspecified) | 2605 | 2.8 | -1.6 | 0.2 | -1.1 | -0.6
CC(=O)Nc1ccc(-c2ccnc3c2CC(C)(C(=O)Nc2ccc(Cl)c(C(F)(F)F)c2)O3)cc1 (stereo unspecified) | 2939 | 13.3 | -8.5 | 0.2 | 2.5 | -3.9
Cc1ccc(NC(=O)CSc2nc3ccccc3c(=O)n2CCCC(=O)N2CCCC2)cc1 | 22956* | -8.3 | -2.6 | -1.2 | -1.4 | -3.3
COc1ccc(OCCCC(=O)NCc2ccco2)cc1 | 10879 | 11.7 | 0.6 | -1.1 | 1.2 | -7.5
Nc1nc(Cn2nnc(-c3ccccc3Cl)n2)nc(N2CCOCC2)n1 | 23188* | 8.9 | -3.9 | ? | -3.8 | -3.8
O=C(/C=C/c1ccc(Cl)c(Cl)c1)NCc1ccco1 | 2025 | 11.1 | 1.7 | 2.6 | 1.3 | 35.3*
COc1ccccc1OCC(=O)Nc1ccc(-c2nnc(-c3ccco3)o2)cc1 | 4806 | 23.2 | -1.4 | -2.2 | 1.1 | 1.7
COc1cc2c[n+](C)c3c4ccccc4ccc3c2cc1OC | 3202 | 19.7 | -10.8 | 0.6 | 120.1* | -4.6
O=C1/C(=C/c2cc([N+](=O)[O-])ccc2Cl)N2CCC1CC2 | 16507* | 17.5 | 5.4 | -0.4 | -4.3 | -1.6
Cc1cc(=O)oc2c3c(cc(OCC(=O)NCC4CCC(C(=O)O)CC4)c12)OC(C)(C)CC3 (stereo unspecified) | 5678 | 16.7 | -5.7 | -0.2 | + | -0.8
CSc1ccc(S(=O)(=O)N2CCC(C(=O)Nc3ccc(C(N)=O)cc3)CC2)cc1 | 4205 | 0.8 | -0.4 | 2.2 | 0.5 | 3.2
O=C(COC(=O)Cc1c(F)cccc1Cl)NNC(=O)c1ccccc1 | 3881 | 8.4 | -6.3 | 0.1 | -1.1 | 0.0
COc1ccc(/C=C\C(=O)c2c(O)ccc3c(C)cc(=O)oc23)cc1OC | 4646 | 52.2* | 1.0 | 0.5 | 5.3 | -3.8
O=C(N1CCOCC1)N1CCN(C(c2ccccc2)c2ccccc2)CC1 | 21654* | -1.9 | -5.3 | 1.0 | -1.0 | 0.9
CCN(CC)S(=O)(=O)c1ccc(N/N=C(\C)c2cccnc2)nc1 | 3699 | 35.0* | -7.7 | 0.1 | 0.8 | -7.5
CC1=C(C#N)C(=O)NC(=O)/C1=C/c1ccc(-c2ccc(S(N)(=O)=O)cc2)o1 | 2596 | 29.5 | 0.6 | 0.0 | 6.7 | -7.5

Screening results deposited in PubChem BioAssay by several laboratories.
